Experimental findings from paper PMC12136788 are described below.

Positions count from the first letter of the chain named. Whole data set: some 24,000 sequences, median “enrichment r” near 0.99, cut for the highest 2% near 3.7. This excerpt belongs to a sample that is enriched for the highest values.

T1: UNK ZnF1-3 (human, UniProt Q9C0B0 31-174)
T1 sequence: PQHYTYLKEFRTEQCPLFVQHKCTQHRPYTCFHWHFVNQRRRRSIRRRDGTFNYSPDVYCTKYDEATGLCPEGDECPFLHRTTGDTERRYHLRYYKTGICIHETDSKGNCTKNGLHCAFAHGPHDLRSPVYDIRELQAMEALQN

B1: 75522086_75522670_732_CDS_ENSMUSG00000026213_ENSMUST00000113553|mouse|control|control (ssRNA)
RNA: GGGAGUUCUACAGUCCGACGAUCCAGGAGACGCAGGGAGCUGUCUAAGCUCCUGAGCGCAUUGUAGCUGAAGUCGGCAGAAAGCAAGGCUAGCCAGGGGAGGGCAGAGCAGAGAUCCCCACCACAGGCUGACAAGAGCUCCUCCAACAGAGGAUUGAGCAUCA
B2: chr1:244855233:244855234:+_ENSG00000121644_ENST00000302550|hu_mus|hu_hu_hu_mus_True|28_88 (ssRNA)
RNA: GGGAGUUCUACAGUCCGACGAUCCAUCAGAUGGUAGGCGUUGCCCUUGUAUUCUUUCCCCAGUUCUUCUACAAUUUUCUCUAUAUCAUCUUCUAGAAAGUCCGUACUCCCUAAAACAACAGCUUCUUUAAAUUUAAAUGUUUCCAACAGAGGAUUGAGCAUCA
B3: chr7:118222036:118222037:-_ENSMUSG00000005610_ENSMUST00000162415|mus_mus|FALSE|FALSE (ssRNA)
RNA: GGGAGUUCUACAGUCCGACGAUCAUCAAAGUUUGGUGCAUCUUCUGCCAAUCGCAGACAUAGCUGAGCAUACAGCGAGCUAUACUUUGGCUCUUCUAAGGCUUUGUCCACAAUCAGCAGUAUGACCCCUUUAAGGAUGAGUUUCAACAGAGGAUUGAGCAUCA
B4: chr18:38477064:38477065:+_ENSMUSG00000060450_ENSMUST00000072376|mus_hu|motif|central (ssRNA)
RNA: GGGAGUUCUACAGUCCGACGAUCUGCAGAUAUAAUUCAAGAACAUUCAGCUUGGGAAUAUAUUAAGCUUUCUCCGGUUCCAGCAGAGGAAAUAAAAACAUGUGUUCCUGGAAUUAAUAUUAAAAUCAUCCUUACAAACAGAAGCAACAGAGGAUUGAGCAUCA
B5: chr15:25293464:25293465:-_ENSMUSG00000045763_ENSMUST00000058845|mus_hu|motif|central (ssRNA)
RNA: GGGAGUUCUACAGUCCGACGAUCAAAAAUAUCUGGAGAGGAAGAAUGGAGGAUUGGCAUUGAGAUCCAUGUGGACAAGCGGAGUGGGCUCUGUCUGAAAGCUGGCAUUCAUCCACAACAUUAAAAAAAUAUCAAAAUAAGAAACAACAGAGGAUUGAGCAUCA
B6: chr1:46159212:46159213:+_ENSG00000159596_ENST00000372025|hu_mus|hu_hu_hu_mus_True|38_58 (ssRNA)
RNA: GGGAGUUCUACAGUCCGACGAUCUCUGAUCCCUCCCAAGAAAGCUAGGAAACCGGCUCCAUAAGCCAUCUGAGUGAAAGCUAAUAUGGGGAUAUAAGUUUUUGUCAUUACCAUGAGAAGUGGGGGAGCAGUAAAGGGGAUUAACAACAGAGGAUUGAGCAUCA
B7: chr15:25293464:25293465:-_ENSMUSG00000045763_ENSMUST00000058845|mus_hu|FALSE|FALSE (ssRNA)
RNA: B5 RNA with G80U, G81A
B8: chr15:25293464:25293465:-_ENSMUSG00000045763_ENSMUST00000058845|mus_mus|motif|central (ssRNA)
RNA: GGGAGUUCUACAGUCCGACGAUCAAAAAUAUCUGGAGAGGAAAAAUGGAGGGUUGGCAUUGAGAUACAUGUGGACAAGCGGAGUGGGCUCCGUCUGAAAGUUGGCAUUCAUCCACGAACGUUUAAAAAAAUACCAAAAAAAUUCAACAGAGGAUUGAGCAUCA
B9: chr9:122046571:122046572:+_ENSMUSG00000038145_ENSMUST00000120173|mus_mus|FALSE|FALSE (ssRNA)
RNA: GGGAGUUCUACAGUCCGACGAUCCUGAAAUUUGUUGCUGAAGCCAAAGUCUGUCAACUUCACAAGACCUUGUUUUUCAAAAAAGACUACAUUCUCUGGUUUCAAGUCUCUGUGGACCACAUGGAGUUUAUGGCAAUAAGAUAUCAACAGAGGAUUGAGCAUCA
B10: chr5:128448638:128448639:+_ENSG00000066583_ENST00000173527|hu_mus|hu_hu_hu_mus_False|8_98 (ssRNA)
RNA: GGGAGUUCUACAGUCCGACGAUCGGCACUCGCCUUAAUUAGAUUCUGAAUUUCCUUGAACUUCGGGUGGUCUUUGUCAGCCACCAGCUGUAGGAGGACAGCCUCACUAGUGGUCACGAUGAUCCCAGUUCGAGCGAGACGCUCCAACAGAGGAUUGAGCAUCA
B11: chr12:39763582:39763583:-_ENSG00000139116_ENST00000544797|hu_mus|hu_hu_hu_mus_False|1_28 (ssRNA)
RNA: GGGAGUUCUACAGUCCGACGAUCCUCUAGGAACUGGGCAUUCACUUUGAAUUCAGGAGGGGGCAGCCCGUUUUUAAUCGCUGAGGUCUUUUUCUCAUCAAUACUCUUAAAAAGGUGUCUAACAGCACGAGAGAUGAUACCCAGCAACAGAGGAUUGAGCAUCA
B12: chr1:153198750:153198751:+_ENSMUSG00000023150_ENSMUST00000023918|perfect_dup|FALSE|FALSE (ssRNA)
RNA: GGGAGUUCUACAGUCCGACGAUCUUCUGGAUUGAGAUCAUCCAACUUCACAUGAGAAACUCCAUGAGGGUCACUGUCACUAUUGAAGAUUUCAAAUAGAUAGGGGCUACAGCAAGCCAGGACUGCCCUGUGUGCUAGCAUCUCCAACAGAGGAUUGAGCAUCA
B13: chr2:48034705:48034706:-_ENSG00000138081_ENST00000403359|hu_hu|FALSE|FALSE (ssRNA)
RNA: GGGAGUUCUACAGUCCGACGAUCCAUAGAAAGAACGUACAUACUGGGACAUGAGUACAGUUACAGCAAGUCUAGGUGUGCUAACAAAACAGGGCACAUUCAAGUACAGUAAGAUUUUGCUUGAAAUUAAAAACAAACUACAUGCAACAGAGGAUUGAGCAUCA
B14: chr8:86505109:86505110:+_ENSMUSG00000005469_ENSMUST00000005606|mus_mus|motif|central (ssRNA)
RNA: GGGAGUUCUACAGUCCGACGAUCCUUGUGCUUCACCAGCAUCACUCGCCCAAAGGAGCCGGUGCCAAGGGUCUUGAUUCGGUCAAACUGAUCCAACUGGGCUGUAUUCUGAGAAGGGGUCUCCCAUUUUUUCAGGAAAUCUUCCAACAGAGGAUUGAGCAUCA
B15: chr1:153198750:153198751:+_ENSMUSG00000023150_ENSMUST00000023918|perfect_dup|FALSE|FALSE (ssRNA)
RNA: GGGAGUUCUACAGUCCGACGAUCUUCUGGAUUGAGAUCAUCAAAUUUAACGUGAGAAAUUCCAUGAGGAUCACUAUCACUAUUAAAGAUUUCAAAUAAAUAGGGACUGCAGCAAGCUAGCACUGCUCUGUGUGCUAACAUUUCCAACAGAGGAUUGAGCAUCA
B16: chr3:100366718:100366719:-_ENSMUSG00000008763_ENSMUST00000008907|mus_hu|FALSE|FALSE (ssRNA)
RNA: GGGAGUUCUACAGUCCGACGAUCAUUCUUAAAGAAAAAUCUAUUAUCUGUUAGCAUGAUUGGAGCACUGCAAUGUAUAUGCUAGUAAUAUGGUGUGUAAUUUCACAAGCAAUUUUAUGAGUUCUGCAAUUGCUAGGCUCAAACCAACAGAGGAUUGAGCAUCA
B17: chr15:74751088:74751089:-_ENSG00000138629_ENST00000361351|perfect_dup|FALSE|FALSE (ssRNA)
RNA: GGGAGUUCUACAGUCCGACGAUCCGGGUCUGGAACAGAUUCCUGGAGCUUGCCAGCAAUAAGCUGCUUCAGAAAUGAAAUGCUAUAGCCCCCUAGGGAAUAUUCUCCCAGUUCUGUCUCUGGCAACUGAAGAAUAGAUUUUGGCAACAGAGGAUUGAGCAUCA

For this test, the target named is T1, UNK ZnF1-3. As to the kind of experiment: nsRBNS (natural sequence RNA bind-n-seq); RBNS binding buffer (assumed for nsRBNS): 25 mM Tris pH 7.5, 150 mM KCl, 3 mM MgCl2, 0.01% Triton X-100, 500 ug/ml BSA, 20 U/ml SUPERase-In, 4 C; UNK is unkempt and MSI1 is Musashi-1; names of the RNAs are library labels; protein concentration not given here; high values mean tight binding.
In turn, B1 had a binding signal of 1.21 enrichment R.
Under B2 stands 1.19 enrichment R; under B3, 0.544 enrichment R.
Next, B4: 2.14 enrichment R; B5: 8.1 enrichment R.
For the molecule B6, the binding signal stood at 1.29 enrichment R.
Next, B7: 15.3 enrichment R.
B8 had a binding signal of 3.28 enrichment R.
B9: the binding signal was 0.833 enrichment R.
B10 had a binding signal of 0.656 enrichment R.
Under B11 stands 1.45 enrichment R; under B12, 5.29 enrichment R; under B13, 1.25 enrichment R.
With B14, the binding signal was found to be 1.11 enrichment R.
Turning to B15, the binding signal was 5.29 enrichment R.
Under B16 stands 0.664 enrichment R; under B17, 1.14 enrichment R.
